± gives the standard deviation.
What follows are sequences tested on MILI (PIWIL2) piRISC loaded with piRNA #1 (26 nt) (assay: pre-steady-state target cleavage rate (min^-1); guide: piRNA #1 5'p-UGAGGUAGUAGGUUGUAUAGUAUCCA; higher = faster piRNA-guided slicing of the target). Details: auxiliary factor: 500 nM mouse GTSF1.
Method in brief: (§1)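 The pre-steady-state cleavage rate was obtained by Cleave-'n-Seq with a burst-and-steady-state fit. A transcribed, DNA-blocked target RNA library (0.1 nM) was mixed with 1 nM active affinity-purified piRISC carrying one synthetic guide, with or without 500 nM GTSF1 partner protein, in HEPES–potassium acetate buffer at 33 °C for 0–8 or 0–960 min. Uncleaved targets were sequenced and normalised to depth and to weakly complementary targets, with three trials pooled and k3 capped at 0.0001 min^-1.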

| Sequence | pre-steady-state target cleavage rate |
| --- | --- |
| GGAGAGGUUACUAUACAACCUACUACCUGA | 0.0157 ± 0.0052 |
| GGAGAGGAAACUAUACAACCUACUACCACA | 0.155 ± 0.03 |
| GGAGACGAUACUAUACAACCUACUCACCUCA | 0.122 ± 0.019 |
| GGAGAGGAUACUAUACAACCUACUAUCCUCA | 0.0143 ± 0.0055 |
| GGAGACCUUACUAUUCAACCUACUACCUCA | 0.15 ± 0.012 |
| GGAGUGGAUACUAUACAACCUACGACCUCA | 0.0834 ± 0.0092 |
| GGAGUGCAUACUAUACAACCUACUAGCUCA | 0.0656 ± 0.0098 |
| GGAGACCAUACUAUACAACCUACCACCUCA | 0.0975 ± 0.015 |
| GGAGAGGAUACUAUACAACCUACUACGAGA | 0.00764 ± 0.0034 |
| GGAGACGAUAGUAAACAACCUACUACCUCA | 0.134 ± 0.01 |
| GGAGACGUUACUAUACAACGUACUACCUCA | 0.0206 ± 0.0027 |
| GGAGACCAUACUAUACAACCUACUACAUCA | 0.0875 ± 0.011 |
| GGAGAGGAAACUUUACAACCUACUACCUCA | 0.224 ± 0.031 |
| GGAGACGAUUCUAUACAACCUACUACCACA | 0.219 ± 0.015 |
| GGAGAGGAUACUAUACAACGUACUAGCUCA | 0.00413 ± 0.0037 |
| GGAGUGGAUACUAUACAACCUACUACCCUCA | 0.104 ± 0.013 |
| GGAGACGAUCCUAUACAACCUACUACCUCA | 0.174 ± 0.025 |
| GGAGAGGAUACUAUACACCUACUACCUCA | 0.0354 ± 0.0068 |
| GGAGUGGAUACUAUACCAACCUACUACCUCA | 0.0424 ± 0.0067 |
| GGAGUGGAUUCUAUACAACGUACUACCUCA | 0.0287 ± 0.0031 |

| Sequence | pre-steady-state target cleavage rate |
| --- | --- |
| GGAGAGGAUACUAAACAACCUACUAGCUCA | 0.0547 ± 0.012 |
| GGAGACCUUACUUUACAACCUAGUACCUCA | 0.047 ± 0.011 |
| GGAGAGGAUACUACACAACCUACUACCUCA | 0.193 ± 0.019 |
| GGAGACGUAUACUAUACAACCUACUACCUCA | 0.193 ± 0.013 |
| GGAGUGGAUACUAUACAACCUAUCUACCUCA | 0.113 ± 0.0078 |
| GGAGACCUUACAAUACAACGUACUACCUCA | 0.0135 ± 0.0052 |
| GGAGACGAUACUAUAGAACGUACUACCUCA | 0.0134 ± 0.0023 |
| GGAGACCUUACUAUACAACCUACUACCUGCA | 0.167 ± 0.019 |
| GGAGAGGAUACUAUACAACCUACUACGCUCA | 0.0912 ± 0.013 |
| GGAGACCUAACUAUACAACCUACUCCCUCA | 0.0941 ± 0.022 |
| GGAGACGAAACUUUACAACCUACUACCUCA | 0.213 ± 0.03 |
| GGAGACCUUACUAUACAACCUACUACCUAA | 0.154 ± 0.019 |
| GGAGAGGAUAUCUAUACAACCUACUACCUCA | 0.0599 ± 0.0073 |
| GGAGACCUUACUAUACAAGCUACUAGCUCA | 0.0972 ± 0.02 |
| GGAGAGGAUACUAUACAACCUACUACUCUCA | 0.123 ± 0.015 |
| GGAGACCUAUCUAUACAAGCUACUACCUGA | 0.125 ± 0.019 |
| GGAGACCAUACUAUACAACCUACUACCUCG [g2:g23:cont:t1G] | 0.195 ± 0.017 |
| GGAGACGAUACUAUACAACCUACUGACCUCA | 0.118 ± 0.015 |
| GGAGACCUAUCUAUACAACCUCCUACCUCA | 0.0185 ± 0.0046 |
| GGAGAGGAUACUAUACAUCCAACUACCUCA | 0.0065 ± 0.0019 |

What follows are sequences tested on EfPiwi piRISC loaded with piRNA #1 (26 nt) (assay: pre-steady-state target cleavage rate (min^-1); auxiliary factor: 500 nM Ephydatia muelleri Gtsf1; guide: piRNA #1 5'p-UGAGGUAGUAGGUUGUAUAGUAUCCA; MIWI and MILI are mouse PIWI proteins and EfPiwi is from a freshwater sponge; tags in brackets are library labels; higher = faster piRNA-guided slicing of the target). Details: not given.
Method in brief: as §1

| Sequence | pre-steady-state target cleavage rate |
| --- | --- |
| GGAGAGGUUACUAUACAACCUACUACCUGA | 0.00474 ± 0.0019 |
| GGAGAGGAAACUAUACAACCUACUACCACA | 0.00262 ± 0.0018 |
| GGAGACGAUACUAUACAACCUACUCACCUCA | 0.00418 ± 0.0019 |
| GGAGAGGAUACUAUACAACCUACUAUCCUCA | 0.00536 ± 0.0025 |
| GGAGACCUUACUAUUCAACCUACUACCUCA | 0.00413 ± 0.0039 |
| GGAGUGGAUACUAUACAACCUACGACCUCA | 0.00416 ± 0.0017 |
| GGAGUGCAUACUAUACAACCUACUAGCUCA | 0.00282 ± 0.0024 |
| GGAGACCAUACUAUACAACCUACCACCUCA | 0.00474 ± 0.0033 |
| GGAGAGGAUACUAUACAACCUACUACGAGA | 0.00374 ± 0.0018 |
| GGAGACGAUAGUAAACAACCUACUACCUCA | 0.00554 ± 0.004 |
| GGAGACGUUACUAUACAACGUACUACCUCA | 0.00362 ± 0.0014 |
| GGAGACCAUACUAUACAACCUACUACAUCA | 0.00692 ± 0.004 |
| GGAGAGGAAACUUUACAACCUACUACCUCA | 0.0107 ± 0.0049 |
| GGAGACGAUUCUAUACAACCUACUACCACA | 0.00382 ± 0.0024 |
| GGAGAGGAUACUAUACAACGUACUAGCUCA | 0.0029 ± 0.0015 |
| GGAGUGGAUACUAUACAACCUACUACCCUCA | 0.00587 ± 0.002 |
| GGAGACGAUCCUAUACAACCUACUACCUCA | 0.0157 ± 0.0085 |
| GGAGAGGAUACUAUACACCUACUACCUCA | 0.0984 ± 0.042 |
| GGAGUGGAUACUAUACCAACCUACUACCUCA | 0.0596 ± 0.021 |
| GGAGUGGAUUCUAUACAACGUACUACCUCA | 0.00313 ± 0.0019 |

| Sequence | pre-steady-state target cleavage rate |
| --- | --- |
| GGAGAGGAUACUAAACAACCUACUAGCUCA | 0.00242 ± 0.0017 |
| GGAGACCUUACUUUACAACCUAGUACCUCA | 0.00395 ± 0.0033 |
| GGAGAGGAUACUACACAACCUACUACCUCA | 0.00871 ± 0.004 |
| GGAGACGUAUACUAUACAACCUACUACCUCA | 0.0356 ± 0.013 |
| GGAGUGGAUACUAUACAACCUAUCUACCUCA | 0.00584 ± 0.0027 |
| GGAGACCUUACAAUACAACGUACUACCUCA | 0.00409 ± 0.004 |
| GGAGACGAUACUAUAGAACGUACUACCUCA | 0.00177 ± 0.0015 |
| GGAGACCUUACUAUACAACCUACUACCUGCA | 0.00419 ± 0.0031 |
| GGAGAGGAUACUAUACAACCUACUACGCUCA | 0.00523 ± 0.0019 |
| GGAGACCUAACUAUACAACCUACUCCCUCA | 0.00341 ± 0.0031 |
| GGAGACGAAACUUUACAACCUACUACCUCA | 0.0147 ± 0.0064 |
| GGAGACCUUACUAUACAACCUACUACCUAA | 0.00756 ± 0.0045 |
| GGAGAGGAUAUCUAUACAACCUACUACCUCA | 0.00594 ± 0.0046 |
| GGAGACCUUACUAUACAAGCUACUAGCUCA | 0.00451 ± 0.0043 |
| GGAGAGGAUACUAUACAACCUACUACUCUCA | 0.00775 ± 0.0031 |
| GGAGACCUAUCUAUACAAGCUACUACCUGA | 0.00244 ± 0.0023 |
| GGAGACCAUACUAUACAACCUACUACCUCG [g2:g23:cont:t1G] | 0.0177 ± 0.0074 |
| GGAGACGAUACUAUACAACCUACUGACCUCA | 0.00338 ± 0.0017 |
| GGAGACCUAUCUAUACAACCUCCUACCUCA | 0.00509 ± 0.0028 |
| GGAGAGGAUACUAUACAUCCAACUACCUCA | 0.00419 ± 0.0022 |
